Source: PubChem BioAssay
This is a sample that favours compounds with a hit; in the whole collection about 1.5% have one here.
CtBP-E1A inh: CtBP/E1A binding inhibition. activity change, % (concentration not given with the values). 340,000 compounds, 0.49% hits. AlphaScreen GST-E1A/His-CtBP binding, 1536-well; stronger effect = lower value; in the data active = activity change below about -65%; inconclusive = mostly about -30% to -63%
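GST-E1A and His-tagged CtBP (125 nM each as 5X stock) were preincubated with pin-transferred compound for 2 h at 37 °C in the dark, then glutathione donor and nickel acceptor beads were added for 1 h before AlphaScreen reading.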
Eya2 inh: Eya2 (human) phosphatase inhibition; AID 488837; recombinant Eya2, OMFP fluorescence dephosphorylation (OMFP is methylfluorescein phosphate); O00167; Potency, µM (titrated, usually from 76.9 µM), inactives show top-dose activity, negative = inhibition, hits mostly inhibitors; 330,000 compounds, 0.006% hits; also: potency is read from the fitted curve at half-maximal effect
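Eya2 protein (added as 0.2 uM solution) was preincubated with compound for 10 min at ambient temperature in 50 mM HEPES pH 7.5, 50 mM NaCl, 5 uM MgCl2, 0.05% BSA, 1 mM DTT. OMFP (added at 50 uM) then reacted 10 min; fluorescence read at 485/525 nm.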
GALK inh: inhibitors of human galactokinase; 270,000 compounds, 0.007% hits; AID 1868; P51570; Purified GALK, Kinase-Glo residual ATP luminescence; Potency, µM (doses to about 57.5 µM), without a hit: at the highest dose activity change, negative = inhibition, actives largely listed as inhibitors; also: potency is read from the fitted curve at half-maximal effect
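Galactose (100 uM) and ATP (35 uM) were turned over by 5 nM GALK for 1 h at RT. Kinase-Glo Plus then converted the remaining ATP into a luminescent signal.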
rTrxR1 inhibitor: inhibitors of rat thioredoxin reductase 1. O89049. recombinant rTrxR1, NADPH fluorescence consumption, selenite substrate. Potency, µM (series often up to 114 µM), without a hit: top-dose activity change, negative = inhibition, usual class: inhibitors. 390,000 compounds, 1% hits. AID 588453; also: potency is read from the fitted curve at half-maximal effect; nearly all actives have a fitted effect of over 65% in size
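Rat TrxR1 (90 nM in the dispensed reagent) was pre-reduced with 400 uM NADPH for 5 min at room temperature, then incubated with compound for 15 min. After 400 uM selenite was added, NADPH fluorescence (Ex 340/Em 450 nm) was followed for 8 min.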
TrxR1 substrate: substrates of rat thioredoxin reductase 1 | purified TrxR1 substrate turnover, NADPH consumption readout | 390,000 compounds, 0.01% hits | Potency, µM (highest dose often 114 µM), inactives show at the highest dose activity change, negative = substrate turnover; also: potency is read from the fitted curve at half-maximal effect; nearly all actives have a fitted effect of over 50% in size
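Rat TrxR1, dispensed at 90 nM, was prereduced with 400 uM NADPH (final) for 5 min at ~22 deg C, then incubated with compound 15 min before 400 uM selenite. A first-read NADPH fluorescence drop versus no-compound background flagged substrates.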
Six1-Eya2 inh: blocks human Six1 binding to Eya2 | AlphaScreen GST-Six1/His-Eya2 binding, biochemical; stronger effect = lower value | activity change, % (concentration not given with the values) | 360,000 compounds, 0.56% hits | AID 651725; in the data active = activity change below about -65%; inconclusive = mostly about -30% to -63%
Target sequence (O00167 whole entry, looked up): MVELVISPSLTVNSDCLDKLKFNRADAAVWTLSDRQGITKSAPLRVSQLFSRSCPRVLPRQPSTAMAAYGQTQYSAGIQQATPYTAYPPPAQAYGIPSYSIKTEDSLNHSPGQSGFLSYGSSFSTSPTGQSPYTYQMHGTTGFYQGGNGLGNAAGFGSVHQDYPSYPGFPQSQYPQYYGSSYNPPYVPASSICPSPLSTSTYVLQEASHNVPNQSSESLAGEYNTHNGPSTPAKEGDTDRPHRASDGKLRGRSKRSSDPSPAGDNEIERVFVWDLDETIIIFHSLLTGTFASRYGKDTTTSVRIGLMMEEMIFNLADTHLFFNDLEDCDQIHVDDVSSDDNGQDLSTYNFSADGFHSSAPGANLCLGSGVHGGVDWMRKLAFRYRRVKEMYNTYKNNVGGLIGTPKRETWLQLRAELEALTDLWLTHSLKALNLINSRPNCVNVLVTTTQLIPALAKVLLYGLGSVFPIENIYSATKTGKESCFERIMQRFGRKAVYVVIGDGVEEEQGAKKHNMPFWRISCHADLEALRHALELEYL
Target sequence (Q15475 whole entry, looked up): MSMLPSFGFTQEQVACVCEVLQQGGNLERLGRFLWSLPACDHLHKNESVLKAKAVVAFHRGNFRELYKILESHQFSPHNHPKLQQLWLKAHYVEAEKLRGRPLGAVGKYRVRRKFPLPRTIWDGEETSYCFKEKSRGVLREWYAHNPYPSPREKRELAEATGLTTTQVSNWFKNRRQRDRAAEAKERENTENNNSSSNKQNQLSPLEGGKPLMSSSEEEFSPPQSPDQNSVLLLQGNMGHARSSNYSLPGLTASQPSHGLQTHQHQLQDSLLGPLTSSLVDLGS
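AlphaScreen luminescence read after one hour at 37 °C in darkness. Pin-transferred compounds met GST-Six1 and His-Eya2 protein (5X stock 250 nM/500 nM) plus glutathione donor and Ni-chelate acceptor beads (5X, 50 ug/mL).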
Starred values were filed as active, the others as inactive; ? = inconclusive; . = no result shown; ! = not confirmed by another sample; [ ] = another dose, or the depositor's remark. Unless noted, calls follow the shape of the dose curve; as a rule, active = well fitted curve in the direction sought with a large enough effect; inconclusive = small, poorly fitted or top-dose-only effect, or another doubt; inactive = no such curve, though single readings can be large; an effect the other way counts as inactive or inconclusive. % is scaled to controls: 0 for no effect and ±100 for the full control effect.

SMILES	CtBP-E1A inh	Eya2 inh	GALK inh	rTrxR1 inhibitor	TrxR1 substrate	Six1-Eya2 inh
CCCc1cc(N2CCN(C(=O)c3ccco3)CC2)n2c(nc3ccccc32)c1C#N	-67*	-8%	0%	2%[57.1 µM]	17%[57.1 µM]	?
Cc1c2ccccc2cc[n+]1CCCS(=O)(=O)[O-]	-5	-9%	1%	5%	13%	-2
Cc1cccc(NC(=O)CN2C(=O)N/C(=C/c3ccc(C)o3)C2=O)c1	8	-1%	-1%	40µM*	3%	-16
CC(=O)c1sc(NC(=O)C2(F)C(F)(F)C(F)(F)C(F)(F)C(F)(F)C2(F)F)nc1C	6	17%	2%	35µM*	?	-2
Cc1ccc(S(=O)(=O)NCC(c2ccco2)N2CCN(c3ccccc3F)CC2)cc1 (stereo not given)	.	.	.	9%[57.1 µM]	3%[57.1 µM]	.
O=C(N/N=C/c1ccc(O)cc1O)c1ccncc1	-91*	-4%	.	5%	-5%	-93*
CCc1cccc(CC)c1NC(=O)CN(C)S(=O)(=O)c1ccc2c(c1)n(C)c(=O)c(=O)n2C	.	.	.	1%	12%	.
O=C(N/N=C/c1ccccc1O)C1CC(=O)N(c2ccc(Cl)cc2)C1 (stereo not given)	-84*	-5%	6%	40%	5%	?
CC(C)C(Cl)=NOC(=O)Nc1ccc(S(N)(=O)=O)cc1	11	.	.	0.79µM*	3%[11.4 µM]	5
C#CCSc1nccc(-c2nn(-c3ccc(C)cc3)ccc2=O)n1	20	-1%	-3%	79µM*	20%	7
O=C(CCN1CCC2CCC(C2)C1)c1ccc(F)cc1 (stereo not given)	-2	.	.	1.6µM*	7%[11.4 µM]	-4
Cc1ccc(-c2cc(-c3ccc(Cl)cc3)c(C#N)c(N)n2)o1	28	-34%	-2%	50µM*	35%	18
O=C(CSc1nc2ccccc2n1CC(=O)Nc1ccc(F)cc1F)Nc1ccc(F)cc1	.	.	.	16%[57.1 µM]	7%[57.1 µM]	.
COC(=O)c1c(S(C)(=O)=O)nc(-c2ccccc2)[nH]c1=O	-1	5%	-2%	40µM*	-1%	-1
O=C(N/N=C/c1cccc([N+](=O)[O-])c1)C1COc2ccccc2O1 (stereo not given)	.	5%	1%	20%[57.1 µM]	-15%[57.1 µM]	18
Cc1scc(CN2CCN(c3ccccc3F)CC2)c1C	.	.	.	-2%	-1%	.
CCOC(=O)c1ccc(N2C(=O)C3C(C2=O)C(C(=O)c2ccc(Cl)cc2)N2CCCC32)cc1 (stereo not given)	-3	-12%	-2%	3.5µM*	-1%	-4
C/C(=N\Nc1ccc(Cl)c(C(=O)O)c1)c1ccccn1	-18	0%	5%	-10%	-18%	-15
O=C(COCc1cc(-c2ccc(F)cc2)on1)Nc1cccc(Cl)c1Cl	.	.	.	12%	-7%	.
Cc1ccccc1NC(=O)CCN1C(=O)c2ccccc2Sc2ncccc21	.	.	.	?	-1%	.
CCOc1ccccc1-n1c(SCC(N)=O)nnc1-c1ccc(O)cc1	-90*	-13%	-2%	16%	0%	-90*
O=[N+]([O-])c1ccc(Oc2cccc3cccnc23)c([N+](=O)[O-])c1	-79*	0%	.	-19%	-1%	?
Cn1c(N)c(C(=O)CCl)c(=O)n(Cc2ccccc2)c1=O	4	8%	.	13µM*	10%[57.1 µM]	1
CCCOc1cccc(C2c3c(oc4ccc(F)cc4c3=O)C(=O)N2CCCN2CCOCC2)c1 (stereo not given)	.	.	.	9%	1%	.
Cc1ccc(C)c(N2CCN(Cc3csc(C)c3)CC2)c1	.	.	.	1%	-6%	.
SMILES	CtBP-E1A inh	Eya2 inh	GALK inh	rTrxR1 inhibitor	TrxR1 substrate	Six1-Eya2 inh
O=c1oc2ccccc2c(Cl)c1CN1CCCCC1	-2	1%	-3%	3.2µM*	6%	6
CCN(CC)Cc1c(O)ccc2c1O/C(=C\C=C\c1ccccc1)C2=O	-2	27%	1%	71µM*	-13%	-1
CCOC(=O)C1=C(CC)OC(N)=C(C#N)C1c1ccc(NC(C)=O)cc1 (stereo not given)	2	-3%	.	45µM*	3%	9
CCc1ccc(-n2c(CCC(=O)O)ccc2-c2cccs2)cc1	.	.	.	35µM*	8%	.
O=C(Oc1coc(CSc2ncccn2)cc1=O)c1cccc([N+](=O)[O-])c1	1	3%	1%	-23%	5%	1
O=C(NNc1c2ccccc2nc2ccccc12)c1ccccc1Cl	-14	13%	-4%	5%	-10%	-25
Nc1nc(Cl)nc2c1ncn2[C@@H]1O[C@H](COP(=O)(O)OP(=O)(O)OP(=O)(O)O)[C@@H](O)[C@H]1O	.	-10%	.	-8%[57.1 µM]	-1%[57.1 µM]	.
O=C(CCS(=O)(=O)c1cc2c3c(c1)CCN3C(=O)CC2)NCc1ccc(F)cc1	.	.	.	-2%[57.1 µM]	-7%[57.1 µM]	.
O=C(NCCc1ccccc1)c1nn(-c2ccc(F)cc2)nc1CO	.	.	.	35%	10%	.
COc1cc(/C=N/NC(=S)Nc2cccc(S(=O)(=O)N(C)C)c2)cc(OC)c1O	5	2%	1%	-22%	-9%	-21
CCOc1ccc(CN(C)C(=O)CCNC(=O)c2ccco2)cc1	6	6%	.	5%	4%	1
Cc1noc(NS(=O)(=O)c2ccc(N/C=C\C(=O)c3ccc(Br)cc3)cc2)c1C	.	7%	-2%	13%	-4%	-22
O=C(c1ccccc1)c1ccccc1NC(=O)c1ccccc1C(=O)O	.	.	.	1%	-1%	.
Cc1ccc(S(=O)(=O)Cc2ccc(C(=O)N3CCN(Cc4ccccc4)CC3)o2)cc1	.	10%	1%	.	.	.
N=C(N)SCc1nc2ccccc2c(=O)n1-c1ccccc1	-83*!	-10%	0%	?	-2%	-82*!
O=C(Oc1ccc(Cl)c2cccnc12)c1ccco1	-83*	5%	-2%	21%	6%	-88*
COc1ccc(OC)c(S(=O)(=O)NCCc2sc(C)nc2C)c1	.	.	.	32%[57.1 µM]	3%[57.1 µM]	.
COc1cccc(/C=N/NC(=O)COc2cccc3cccnc23)c1O	-80*	0%	1%	6%	3%	?
CC(C)(C)OC(=O)N1CCC(c2c(C(=O)NC3CCCCC3)cnn2-c2cccc(F)c2)CC1	.	.	.	-1%	-3%	.
Cc1ccc(NC(=O)CN2C(=O)CSc3ccc(S(=O)(=O)N4CCCC4)cc32)c(C)c1	.	.	.	0%	-12%	.
Cc1ccc(/C(C#N)=C\c2ccc(N3CCOCC3)o2)cc1	4	-7%	-1%	2.2µM*	-2%	-2
O=C(Cn1ncc2c(=O)oc3ccccc3c21)NCc1ccccc1Cl	.	.	.	6%	-4%	.
Cc1cc(SCC(=O)NC(=O)NCc2ccco2)nc2ccccc12	3	7%	-1%	71µM*	-2%	-13
O=C(COC(=O)c1ccc([N+](=O)[O-])cc1)Nc1cccnc1Cl	18	.	.	10%	4%	4
